This is a sample that favours compounds with a hit; in the whole collection about 6.1% have one here.
TGFb SMAD3 inh: TGF-b pathway inhibition; HepG2 CAGA-GFP TGF-b/SMAD3 reporter, GFP fluorescence, 18 h; TGF-beta stimulated, 500 pg/mL final; AID 588855; Potency, µM (top dose mostly 46.1 µM), for inactives: at the highest dose activity, negative = inhibition, usual class: inhibitors; 410,000 tested, 1.2% active; note: % is set by controls: 0 for no effect and ±100 for the full control effect; nearly all actives have a fitted effect of over 65% in size
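Inhibition was scored as loss of TGF-beta-induced (500 pg/mL final, 18 hours, 37 degrees C) GFP in HEPG2 cells carrying a CAGA-GFP reporter, in DMEM with 1% FBS. Well GFP was summed per cell; Activity was normalised to unstimulated and stimulated DMSO wells, then concentration-response fitting.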
Gal4-VP16 FLuc: Gal4-VP16 reporter inhibition counter-screen. Drosophila S2 Gal4-VP16 UAS-luciferase, luminescence, 20 h. Potency, µM (highest dose often 53.6 µM), for inactives: at the highest dose activity, negative = inhibition, actives largely listed as inhibitors. 310,000 tested, 3.5% active. AID 2546;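 note: Gal4-VP16 expression switched on by copper sulfate through the metallothionein promoter; % is set by controls: 0 for no effect and ±100 for the full control effect; nearly all actives have a fitted effect of over 50% in size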
S2 tox: reduces viability in counter-screen for ATXN expression inhibitors | S2 cells (HEK-293 line with an ATXN2-luciferase reporter) viability, CellTiter-Fluor protease fluorescence, 24 h | 400,000 tested, 0.49% active | AID 651635 | Potency, µM (titrated, usually from 56.7 µM), hits mostly cytotoxic; note: nearly all actives have a fitted effect of over 40% in size
RORgamma inh: blocks mouse ROR gamma transcriptional activity. P51450. Drosophila S2 Gal4-RORgamma UAS-luciferase reporter, 20 h. Potency, µM (series often up to 53.6 µM), inactives show at the highest dose activity change, negative = inhibition, usual class: inhibitors. 310,000 tested, 5.4% active; note: % is set by controls: 0 for no effect and ±100 for the full control effect; nearly all actives have a fitted effect of over 60% in size
Target sequence (P51450 whole entry, looked up, the tested form may be a part): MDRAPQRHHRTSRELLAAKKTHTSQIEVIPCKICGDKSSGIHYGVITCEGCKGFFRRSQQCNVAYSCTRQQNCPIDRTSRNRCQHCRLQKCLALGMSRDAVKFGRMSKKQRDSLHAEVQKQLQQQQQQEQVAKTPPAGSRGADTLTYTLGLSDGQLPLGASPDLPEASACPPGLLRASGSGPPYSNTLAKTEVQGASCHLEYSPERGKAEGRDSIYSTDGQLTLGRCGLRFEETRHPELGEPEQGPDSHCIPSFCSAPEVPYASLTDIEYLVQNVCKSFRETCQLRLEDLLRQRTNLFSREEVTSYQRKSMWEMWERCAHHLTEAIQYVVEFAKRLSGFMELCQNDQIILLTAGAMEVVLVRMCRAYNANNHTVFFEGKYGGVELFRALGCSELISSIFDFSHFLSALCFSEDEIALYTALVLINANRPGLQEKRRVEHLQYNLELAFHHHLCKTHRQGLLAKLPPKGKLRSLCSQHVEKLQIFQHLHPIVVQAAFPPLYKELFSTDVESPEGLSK
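Drosophila Schneider cells stably carrying a metallothionein-driven Gal4 DBD–ROR gamma fusion and a UAS-Photinus luciferase reporter were exposed to compound for 1 hr, then induced with copper sulfate (700 uM final) for 20 hr at ambient temperature before luminescence reading.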
ATXN2 expr inh: reduces ATXN2 reporter expression in HEK-293 cells; 360,000 tested, 0.72% active; HEK-293 ATXN2-luciferase reporter, luminescence, 24 h; Potency, µM (top dose mostly 57 µM), without a hit: at the highest dose activity change, negative = inhibition, actives largely listed as inhibitors; note: % is set by controls: 0 for no effect and ±100 for the full control effect; nearly all actives have a fitted effect of over 55% in size
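qHTS (up to 57 uM final) was run with 24 h compound exposure of reporter cells at 37 °C. Each well was multiplexed: SteadyGlo luminescence measured ATXN2-luciferase expression after a fluorogenic Gly-Phe-AFC viability readout (25 uM final).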
HepG2 viability: kills HepG2 cells in TGF-b inhibitor counter-screen. HepG2 CAGA-GFP viability, ATP luminescence, 18 h. Potency, µM (series often up to 46.1 µM), for inactives: at the top dose activity change, negative = cytotoxicity, usual class: cytotoxic. 410,000 tested, 0.76% active
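CellTiter-Glo luminescence gave cytotoxicity after 18 hours at 37 degrees C. The cells were HepG2 CAGA-GFP in 1% FBS DMEM, stimulated with 500 pg/mL TGF-beta after compound addition. %Activity was normalised to no-cell wells (complete cell-killing) and DMSO (no toxicity), and curves were fitted and classified.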
Numbers without * were called inactive; [ ] = dose if it differs, or a comment. Calls come from the whole dose curve; as a rule, active = well fitted curve in the direction sought with a large enough effect; inconclusive = small, poorly fitted or top-dose-only effect, or another doubt; inactive = no such curve, though single readings can be large; an effect the other way counts as inactive or inconclusive. Potency is the fitted concentration of half-maximal effect.

Screening CN(Cc1ccc(Cl)s1)C(=O)CCl returned TGFb SMAD3 inh 7.08µM*, Gal4-VP16 FLuc -75.8%, RORgamma inh 10µM*, ATXN2 expr inh 13.4µM* and HepG2 viability -63.0%.
Screening O=C(O)Cc1ccc(NC(=S)NCc2ccco2)cc1 returned TGFb SMAD3 inh 8.2%, Gal4-VP16 FLuc -16.7%, S2 tox inactive, RORgamma inh 1.8%, ATXN2 expr inh -0.7% and HepG2 viability -0.9%.
`FC(F)(F)c1cnc(-n2cc[nH]c2=S)c(Cl)c1` gave TGFb SMAD3 inh -7.3%, Gal4-VP16 FLuc -2.8%, S2 tox inactive, RORgamma inh -42.2%, ATXN2 expr inh -0.1% and HepG2 viability -57.1%.
For O=C(CCN1C(=O)/C(=C/c2ccccc2)SC1=S)N1CCCCCC1 the results were TGFb SMAD3 inh -5.1%, Gal4-VP16 FLuc inconclusive, S2 tox inconclusive, RORgamma inh inconclusive, ATXN2 expr inh inconclusive and HepG2 viability -9.6%.
Screening CCC1CCCCN1CC(=O)Nc1cc(C)c2c(=O)oc3ccccc3c2n1 (configuration not stated) returned TGFb SMAD3 inh 5.2%, S2 tox inactive, ATXN2 expr inh 8.5% and HepG2 viability -4.6%.
`CCOC(=O)C(C)N1C(=O)S/C(=C\c2ccc(-c3ccccc3C(=O)O)o2)C1=O` (configuration not stated) gave TGFb SMAD3 inh 3.8%, Gal4-VP16 FLuc -5.7%, S2 tox inactive, RORgamma inh 0.4% and HepG2 viability -4.7%.
For CC(C)(C)C(=O)Nc1cc2nn(-c3ccccc3)nc2cc1Cl the results were TGFb SMAD3 inh -14.5%, Gal4-VP16 FLuc 3.55µM*, S2 tox inactive, RORgamma inh 0.631µM*, ATXN2 expr inh inconclusive and HepG2 viability -7.6%.
`COC(=O)C1=C(C)N(Cc2ccccc2)[C@]23O[C@](C(=O)OC)(C(=O)N2C1c1ccccc1)C(C(=O)OC)=C3C(=O)OC` (some centres not stated) gave Gal4-VP16 FLuc -5.1%[10 µM] and RORgamma inh 15.0%[10 µM].
For O=C(CSc1cn(CC(=O)N2CCCCC2)c2ccccc12)Nc1ccccc1 the results were TGFb SMAD3 inh -9.6%, S2 tox inactive, ATXN2 expr inh 7.0% and HepG2 viability -8.7%.
Screening COc1cccc(/C=N/Nc2nc3ccccc3[nH]2)c1OC returned TGFb SMAD3 inh -5.5%, Gal4-VP16 FLuc inconclusive, S2 tox inactive, RORgamma inh inconclusive, ATXN2 expr inh 48.7% and HepG2 viability -13.8%.
`COc1ccc(N2CCN(C(=S)Nc3cccc(OC)c3)CC2)cc1` gave TGFb SMAD3 inh 16.7%, Gal4-VP16 FLuc -18.7%, S2 tox inactive, RORgamma inh 44.2%[1.91 µM], ATXN2 expr inh -2.8% and HepG2 viability 10.2%.
For C=CCn1c(-c2cc(-c3ccc(C)cc3)nc3ccccc23)n[nH]c1=S the results were TGFb SMAD3 inh -15.0%, Gal4-VP16 FLuc 10µM*, S2 tox inactive, RORgamma inh 0.891µM*, ATXN2 expr inh 2.7% and HepG2 viability -0.1%.
`CCn1c(C)nc2cc(-c3nnc(-c4c(-c5ccccc5)noc4C)o3)ccc21` gave TGFb SMAD3 inh 7.5%, Gal4-VP16 FLuc 5.01µM*, S2 tox inactive, RORgamma inh inconclusive, ATXN2 expr inh -9.0% and HepG2 viability -23.5%.
For CC1CCN(C(=O)Nc2ccc3nc(-c4ccco4)c(-c4ccco4)nc3c2)CC1 the results were TGFb SMAD3 inh inconclusive and HepG2 viability -2.8%.
Screening Cc1onc(-c2ccccc2Cl)c1C(=O)Nc1nnc(Cc2ccc(Cl)cc2)s1 returned TGFb SMAD3 inh inconclusive, Gal4-VP16 FLuc inconclusive, S2 tox inactive, RORgamma inh 11.2µM*, ATXN2 expr inh -1.4% and HepG2 viability -15.0%.
For S=c1[nH]nc(-c2cccc(Cl)c2)n1/N=C/c1ccco1 the results were TGFb SMAD3 inh 9.7%, Gal4-VP16 FLuc inconclusive, S2 tox inactive, RORgamma inh inconclusive, ATXN2 expr inh -21.9% and HepG2 viability -6.4%.
For Cc1cccc(C)c1NC1=NC(=S)N(c2ccccc2)C12CCOC(C)(C)C2 (configuration not stated) the results were TGFb SMAD3 inh -10.4%, Gal4-VP16 FLuc inconclusive, S2 tox inactive, RORgamma inh 3.98µM*, ATXN2 expr inh -1.4% and HepG2 viability -2.2%.
Screening CCc1nn2c(=O)cc(COC(=O)c3cccc(NC(=O)c4cccs4)c3)nc2s1 returned TGFb SMAD3 inh -23.3% and HepG2 viability -26.7%.
Screening Cc1nc2cnc(N(C)C)nc2n(-c2ccccc2)c1=O returned Gal4-VP16 FLuc -6.9% and RORgamma inh -19.4%.
For CC1=NN(C(=O)c2ccccc2F)C(O)(c2ccc(Cl)cc2)C1 (configuration not stated) the results were TGFb SMAD3 inh inconclusive, Gal4-VP16 FLuc 6.31µM*, S2 tox inconclusive, RORgamma inh 5.62µM*, ATXN2 expr inh inconclusive and HepG2 viability -67.1%.
O=C(NNc1nc(-c2ccc(Cl)cc2)cs1)c1ccco1 was read as TGFb SMAD3 inh inconclusive, Gal4-VP16 FLuc 5.01µM*, S2 tox inactive, RORgamma inh 3.98µM*, ATXN2 expr inh 1.9% and HepG2 viability -12.9%.
Screening CCn1cc([N+](=O)[O-])c(C(=O)N2N=C(c3ccc(Cl)c(Cl)c3)CC2c2ccccc2O)n1 (configuration not stated) returned TGFb SMAD3 inh 11.2µM*, Gal4-VP16 FLuc inconclusive, RORgamma inh inconclusive, ATXN2 expr inh inconclusive and HepG2 viability -101.9%.
CCCC(=O)Nc1nc(C)c(-c2csc(Nc3ccccc3OC)n2)s1 was read as TGFb SMAD3 inh 0.5%, Gal4-VP16 FLuc -9.1%, S2 tox inactive, RORgamma inh 29.9%, ATXN2 expr inh 6.0% and HepG2 viability -2.0%.
`CCN(c1ccc(OC)cc1)S(=O)(=O)c1ccc2[nH]c(=O)ccc2c1` gave TGFb SMAD3 inh -25.2%, S2 tox inactive, ATXN2 expr inh 1.9% and HepG2 viability -14.8%.
NC(=O)C1=CC2C3C=CC2(O)C(=O)OC3O1 (configuration not stated) was read as TGFb SMAD3 inh 11.2µM*, ATXN2 expr inh 21.2µM* and HepG2 viability 12.6µM*.
For O=C(Oc1c(CN2CCOCC2)cc(Cl)c2cccnc12)c1ccccc1Cl the results were TGFb SMAD3 inh inconclusive, Gal4-VP16 FLuc 3.55µM*, S2 tox inconclusive, RORgamma inh 0.708µM*, ATXN2 expr inh inconclusive and HepG2 viability 3.55µM*.
For CCn1c(C(=O)N2CCC(C(=O)N3CCN(c4cc(C)ccc4C)CC3)CC2)cc2sccc21 the results were TGFb SMAD3 inh inconclusive and HepG2 viability -21.2%.
`C=CC1=C[C@@H](O)C2OC2C12OCCCO2` (some centres not stated) gave Gal4-VP16 FLuc -6.1%[10 µM] and RORgamma inh 10.4%[10 µM].
`Cc1ccc2c(c1)c(C)c(C)n2CC(O)Cn1nc(C)c(Br)c1C` (configuration not stated) gave TGFb SMAD3 inh inconclusive, Gal4-VP16 FLuc -25.4%, S2 tox inconclusive, RORgamma inh 6.2%, ATXN2 expr inh inconclusive and HepG2 viability 15.8µM*.

Bioassay records from PubChem BioAssay.
